# According to PubChem BioAssay AID1520 (The Scripps Research Institute Molecular Screening Center, 2009):
# The other results are listed elsewhere or left out. Calls of active or inactive are those of the source.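 Rule for the calls: active = cell growth inhibition above the hit limit set in the earlier mutant JAK2 cell screen (cut at about 27% in these data); inactive = the rest.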
# Test: growth loss in parental Ba/F3 cells – cell-based, murine pro-B, CellTiter-Glo luminescence, counter-screen for JAK2V617F inhibitor project (AID 1520);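 note: plate controls were DMSO-treated cells for no effect and JAK Inhibitor I control wells for full effect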
# Conditions: Ba/F3 parental viability, at 5.6 µM, hits give high values
smiles,measurement,value
CN(C)CC1Oc2ccccc2OC1(O)c1ccccc1 (stereo unspecified),inhibition,34.6% (active)
